The list is not random: actives were taken first. Their share in the collection is about 20%.
CHX counter: counter-screen for Shiga toxin inhibitors: cycloheximide protein synthesis inhibition. cell reporter, cycloheximide protein synthesis inhibition counterscreen. max response, %. 300,000 tested, 12% active. AID 2314; in the data active = max response mostly above about 13%, no sharp cut-off; inactive = mostly below about 14%; also: read at 38.3 µM for the half of the compounds with a filed dose
HCMV antiviral: blocks human cytomegalovirus replication; HFF cells, HCMV-luciferase reporter, 72 h; stronger effect = lower value; AID 1259415; 410,000 tested, 4.5% active; activity change, negative = inhibition, % at 57.5 µM; in the data active = activity change below about -60%; inconclusive = no clear call, values can overlap the other calls; inactive = above about -39%
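Screen run at 2 compound doses on HFFs infected with reporter HCMV, MOI 1 PFU/cell. Luciferase activity from cell lysates at 72 h post infection gave inhibition relative to buffer-only and Salinomycin wells.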
Shiga toxin inh: blocks Shiga toxin action in Vero cells. Vero cells, Shiga toxin protein synthesis inhibition reporter. inhibition, % at 38.7 µM. 290,000 tested, 9.2% active. AID 2315; in the data active = inhibition mostly above about 28%, no sharp cut-off; inactive = mostly below about 43%
Pf growth 48h: inhibits P. falciparum growth in the first generation, 48 h. P. falciparum luciferase growth in erythrocytes, 48 h. Potency, µM (top dose mostly 28.7 µM), most hits filed as inhibitors. 310,000 tested, 5.9% active. AID 504832
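Luciferase-expressing parasites in RBCs, 2% Hct / 0.1% parasitemia final; RPMI 1640 + 0.5% Albumax; 37 C, 5% CO2, one generation; luminescence read-out, lower signal = inhibition.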
Pf growth 96h: P. falciparum growth inhibition at 96 hours | Potency, µM (doses to about 28.7 µM), usual class: inhibitors | P. falciparum luciferase reporter growth, 96 h | 320,000 tested, 6.9% active
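Two-generation exposure (96 h) targets delayed-death phenotype. Reporter parasites carrying integrated firefly luciferase, in red cells at 2% hematocrit and 0.05% parasitemia final, kept at 37 C, 5% CO2; luminescence loss indicates inhibition.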
Hits are given with their value; i = inactive; ? = inconclusive; nt = not tested or not shown; + = active, no number; [ ] = dose if it differs, or a comment. Unless noted, calls follow the shape of the dose curve; as a rule, active = well fitted inhibition curve with a large enough effect; inconclusive = small, poorly fitted or top-dose-only effect, or another doubt; inactive = no such curve, though single readings can be large or run the other way.

SMILES	CHX counter	HCMV antiviral	Shiga toxin inh	Pf growth 48h	Pf growth 96h
COc1ccc(OC)c(CCNc2ncnc3onc(C)c23)c1	nt	i	nt	nt	nt
CCCCc1ccc(NC2=NCCCS2)cc1	30	i	42	i	?
Cc1ccc(S(=O)(=O)N2[C@@H](c3ccc(F)cc3)C(C(=O)O)=CC[C@H]2c2ccc3c(c2)OCO3)cc1	nt	i	nt	?	12µM
Cn1c(CNC(=O)CCNC(=O)c2cccc(F)c2)cc(=O)n(C)c1=O	i	i	i	i	i
COc1ccc(-c2c(C#N)c(N)nc3sc(C(=O)c4ccccc4)c(N)c23)cc1	i	?	i	9.28µM	i
Nc1ccccc1C(=O)N1CCc2ccccc21	26	i	69	i	?
COc1ccc(CCNC(=O)Cc2c(C)c3c(cc(C)c4c(C)coc43)oc2=O)cc1	nt	i	nt	nt	nt
CCc1ccc(C2C(C(=O)O)c3ccccc3C(=O)N2C)cc1 (centres undefined)	i	i	i	i	nt
Cc1ccc(C)c(Nc2ncnc3nc[nH]c23)c1	i	?	i	nt	i
N#CCCN1CCN(C(=S)c2ccc(-c3ccc(Cl)cc3)o2)CC1	28	nt	91	i	?
O=C(NCc1ccccc1Cl)c1cc2ccccc2o1	nt	i	nt	nt	nt
CC(C)c1ccc(S(=O)(=O)N2CCN(Cc3cccc(F)c3)CC2)cc1	nt	i	nt	nt	nt
CCOc1ccccc1C(=O)OCC(=O)Nc1ccc(OC(F)F)cc1	17	i	i	i	nt
Cc1cccc(-c2nc(C#N)c(N3CCC(C)CC3)o2)c1	i	i	i	i	i
c1ccc2c(c1)ccc1ncccc12	i	i	i	i	i
COc1cc(NC(=O)c2ccccc2OCc2ccccc2)cc(OC)c1OC	i	i	i	9.3µM	i
O=C(NC1(C(F)(F)F)NC(=O)N(Cc2ccccc2)C1=O)c1cccnc1 (centres undefined)	i	i	i	nt	2.9µM
COc1ccc(Br)cc1CNC(=O)CCCn1c(=O)c2cccn2c2ccccc21	nt	i	nt	nt	nt
N/C(=N\OC(=O)Cc1cccs1)c1ccc([N+](=O)[O-])cc1	31	i	+	i	i
O=C(/C=C/c1ccc(S(=O)(=O)N2CCOCC2)cc1)NC(=S)NCCCn1ccnc1	i	-82	i	?	?
COC(=O)c1ccc(COc2ccccc2/C=N/NS(=O)(=O)c2ccccc2)cc1	i	-85.6	i	i	i
C=C1C[C@H](O)[C@@H]2[C@H](OC(=O)[C@H]2C)[C@H]2[C@H](C)[C@@H](O)C[C@@H]12	nt	i	nt	i	i
COCCN(Cc1cccs1)S(=O)(=O)c1ccc(-c2ccc(=O)[nH]n2)s1	i	i	i	?	i
Cc1cccc(-c2noc(CCCC(=O)NCC3CCCO3)n2)c1 (centres undefined)	i	i	i	i	i
CCn1cc(/C=N/NS(=O)(=O)c2ccc(OC)cc2)c(C)n1	i	i	i	nt	i
SMILES	CHX counter	HCMV antiviral	Shiga toxin inh	Pf growth 48h	Pf growth 96h
CCCN(CC1CC1)C(=O)CCc1nnc(C(OC)c2ccccc2)o1 (centres undefined)	i	i	46	i	?
COc1cccc(C2C(C(=O)c3sc(C)nc3C)=C(O)C(=O)N2CCN(C)C)c1OC (centres undefined)	i	nt	i	i	i
O=C(O)CCn1cc(/C=C2/NC(=S)N(c3ccccc3)C2=O)c(-c2ccccc2)n1	i	i	i	i	3.7µM
COc1ccc(F)cc1C(=O)C1CCCN(Cc2cccn2-c2ccccn2)C1 (centres undefined)	i	?	i	10.4µM	3.29µM
C=C1CC[C@H](O)C/C1=C/C=C1\CCC[C@]2(C)[C@@H]([C@H](C)CCCC(C)C)CC[C@@H]12	34	nt	89	i	i
O=C(CN1CC[n+]2c(-c3ccccc3)csc21)c1ccc(Br)cc1	i	i	i	7.4µM	?
Clc1ccc(-n2nnc(-c3ncc[nH]3)n2)cc1Cl	nt	i	nt	nt	nt
O=C1CCCC2=C1C(c1ccccc1O)C1=C(CCCC1=O)O2	i	i	i	nt	8.28µM
COc1ccc(/C=C2/C(=O)N(CC3CCCO3)C(=S)N2C)c(OC)c1 (centres undefined)	i	i	i	i	i[5.75 µM]
CCCn1cc2c3c(cccc31)C1CC(C)CN(C)C1C2 (centres undefined)	i	nt	i	?	12µM
CCOCCCN1C(=O)C(=O)N(CC(=O)N2c3ccccc3NC(=O)CC2C)C1=O (centres undefined)	nt	i	nt	i	i
Cc1cc(C(=O)Nc2cccnc2)no1	i	i	i	i	i
CCOC(=O)c1nnn(-c2nonc2N)c1CN1CCCCCC1	i	i	i	i	nt
COc1ccc(Cc2nc3ccc(C(=O)NCc4ncc(C)[nH]4)cc3o2)cc1OC	i	i	i	i	i
Fc1ccc(NC(=S)NCCc2ccccn2)cc1	i	?	i	i	i
Cc1nc(NC(=O)C2CC3CCCC(C2)C3=O)sc1C (centres undefined)	47	i	+	i	i
COC(=O)c1ccc(CNc2ccc(C(C)=O)cc2)cc1	nt	i	nt	nt	nt
COC(=O)c1ccc(CSc2nc3c([nH]c4ccccc43)c(=O)n2-c2cccc(OC)c2)o1	nt	i	nt	nt	nt
COc1ccc(CCNC(=O)CSc2ncc3c(n2)-c2cc(Cl)ccc2N(Cc2ccccc2)S3(=O)=O)cc1OC	nt	i	nt	nt	nt
C/C(=N\NC(=O)CC#N)c1cc2ccccc2oc1=O	16.3	i	29.5	i	?
O=C(NCc1cccc(CNC(=O)C(=O)NCc2ccco2)c1)C(=O)NCc1ccco1	i	i	i	i	?
c1ccc(-c2nnc3sc(-c4csc5c4CCCC5)nn23)cc1	13.0	?	i	10.4µM	i
CC(NC1CCCCC1)C(O)C12CC3CC(CC(C3)C1)C2 (centres undefined)	i	i	i	7.4µM	nt
Cc1ccc2oc(C(=O)Nc3ccc(S(=O)(=O)N(C)c4ccccc4)cc3)cc(=O)c2c1	nt	i	nt	nt	nt
CC(C)c1nn2c(=O)cc(COC(=O)c3ccc(NC(=O)CCc4ccccc4)cc3)nc2s1	nt	i	nt	nt	nt
SMILES	CHX counter	HCMV antiviral	Shiga toxin inh	Pf growth 48h	Pf growth 96h
C[C@@H]1Cn2cnc(C(=O)Nc3cccc(Cl)c3)c2C(=O)N1	nt	i	nt	nt	nt
C[C@H]1C=C(C(=O)NCc2nc3ccccc3[nH]2)O[C@@H](OCc2ccc(CO)cc2)C1	i	i	i	i	i
CCOC(=O)c1c(SCC(=O)Nc2nc(C)cs2)nc(=O)[nH]c1C	i	i	i	i	4.7µM
Cc1ccc(CCNC(=O)C2CCN(C(=O)N(C)C)CC2)cc1	i	i	i	nt	1.31µM
COC(=O)CCCn1c(C)cc(C(=O)CCl)c1C	i	i	i	?	?
O=c1cc(CSc2ccc([N+](=O)[O-])cc2)nc2sccn12	i	?	68	i	?
S=C(c1ccc(-c2ccccc2Cl)o1)N1CCCCC1	48	i	62	i	i
O=C(O)CC1=C(Nc2ccccc2)C(=O)N(c2ccccc2)C1c1ccc(F)cc1 (centres undefined)	52.0	i	99.3	i	i
COC(=O)/C=C/c1cccc([C@H]2[C@@H]3C=CC[C@@H](C)[C@@H]3C(=O)N2Cc2ccccc2)c1	i	i	i	nt	nt
CCOC(=O)C[n+]1c(C)csc1C	i	i	i	i	i
COc1ccc(C2CC(O)(c3ccccc3)Oc3c(C)ccc(C)c32)cc1 (centres undefined)	i	i	i	9.3µM	?
CCOC(=O)Cc1nc2cc(Cl)ccc2o1	i	i	i	i	i
Cc1ccc(Cl)cc1NC(=O)CSc1ccc(C(=O)O)cn1	nt	i	nt	nt	nt
Cc1ccccc1OC(=O)c1cccnc1	i	i	i	i	?
CCC/C(=N\NC(=O)c1csc(C)c1C)c1cccs1	36	i	84	i	nt

Assay outcomes from PubChem.
